From PubChem BioAssay (Tox21)
Inconclusive results are not listed. A call without a number means that no potency is given here. A number with no mark means an inactive call. The source made the active and inactive calls. Unless noted, calls follow the shape of the dose curve; as a rule, active = well fitted curve in the direction sought with a large enough effect in the repeat runs; inconclusive = weak or mixed curves; inactive = no such curve, though single readings can be large; an effect the other way counts as inactive or inconclusive.

Columns and labels:
[1] = biological target: Retinoic acid receptor RXR-alpha (Homo sapiens) (UniProt P19793); assay: qHTS assay to identify small molecule agonists of the RXR signaling pathway (AID 1159527; calls by dose curve; also: nearly all actives have a fitted effect of over 35% in size; also: potency is read from the fitted curve at half-maximal effect)
Chain of Retinoic acid receptor RXR-alpha (Homo sapiens) (P19793 whole entry, looked up): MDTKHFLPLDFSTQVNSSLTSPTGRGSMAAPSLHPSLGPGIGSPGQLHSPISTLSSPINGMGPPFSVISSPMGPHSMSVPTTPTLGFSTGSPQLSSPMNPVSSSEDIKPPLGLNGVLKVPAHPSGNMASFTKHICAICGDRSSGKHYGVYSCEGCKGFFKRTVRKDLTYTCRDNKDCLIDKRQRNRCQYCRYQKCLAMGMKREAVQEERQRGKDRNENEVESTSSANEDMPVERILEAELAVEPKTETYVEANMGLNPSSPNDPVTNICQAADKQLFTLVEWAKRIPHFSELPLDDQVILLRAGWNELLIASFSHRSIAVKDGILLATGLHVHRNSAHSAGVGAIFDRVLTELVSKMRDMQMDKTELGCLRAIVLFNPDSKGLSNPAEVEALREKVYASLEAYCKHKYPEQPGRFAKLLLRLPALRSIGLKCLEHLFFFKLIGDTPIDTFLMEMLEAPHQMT
In short: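 Using 9-cis retinoic acid as the reference agonist, chemicals were tested in HEK 293T cells […] for 16 hr; substrate loading lasted 2 hr at room temperature.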

[2] = qHTS assay to identify small molecule agonists of the RXR signaling pathway - cell viability counter screen (AID 1159529); also: series mostly up to about 77 µM; nearly all actives have a fitted effect of over 50% in size
In short: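 Compounds dissolved in DMSO were pinned onto HEK 293T cells carrying a beta-lactamase reporter under RXR-alpha control and incubated 16 hr. Cytotoxicity was then quantified by CellTiter-Glo luminescence.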

[3] = qHTS assay to identify small molecule antagonists of the retinoid acid receptor (RAR) signaling pathway - cell viability counter screen (AID 1159551); also: nearly all actives have a fitted effect of over 35% in size
In short: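 Cytotoxicity counter screen: ATP content quantified by CellTiter-Glo luminescence in C3RL4 cells treated 6 hr at 37 C with compound and retinol (1 uM final). Cells plated at 1,000/well and cultured overnight before dosing.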

[4] = qHTS assay to identify small molecule antagonists of the estrogen related receptor (ERR) signaling pathway from Tox21 library - cell viability counter screen (AID 1224834); also: nearly all actives have a fitted effect of over 30% in size
In short: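 CellTiter-Fluor fluorescence, read after 30 min at 37 C, measures viability of ERR cells. Cells plated at 2,000/well and incubated 6 h before pin-tool compound addition, then exposed 17.5 hours at 37 C.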

[5] = biological target: Luciferin 4-monooxygenase (Photinus pyralis) (UniProt P08659); assay: qHTS assay to identify small molecule inhibitors of firefly luciferase (AID 1224835); also: series mostly up to about 120 µM; nearly all actives have a fitted effect of over 25% in size
Chain of Luciferin 4-monooxygenase (Photinus pyralis) (P08659 whole entry, looked up): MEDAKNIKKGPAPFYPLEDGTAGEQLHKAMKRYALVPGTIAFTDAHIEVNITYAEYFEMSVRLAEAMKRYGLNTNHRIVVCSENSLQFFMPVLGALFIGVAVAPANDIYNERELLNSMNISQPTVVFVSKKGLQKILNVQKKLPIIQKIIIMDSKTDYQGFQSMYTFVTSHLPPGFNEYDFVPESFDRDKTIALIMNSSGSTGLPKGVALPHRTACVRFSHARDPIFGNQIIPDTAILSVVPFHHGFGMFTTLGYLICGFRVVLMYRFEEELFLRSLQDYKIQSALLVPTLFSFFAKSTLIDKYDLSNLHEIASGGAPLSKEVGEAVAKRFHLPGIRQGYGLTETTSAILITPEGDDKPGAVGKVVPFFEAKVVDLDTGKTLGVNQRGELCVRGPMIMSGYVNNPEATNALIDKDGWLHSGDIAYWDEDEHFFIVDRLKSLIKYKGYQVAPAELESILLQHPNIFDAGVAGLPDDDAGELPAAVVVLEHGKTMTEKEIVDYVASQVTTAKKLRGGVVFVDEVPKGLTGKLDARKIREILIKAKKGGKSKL
In short: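 Inhibition of purified Photinus luciferase is measured by luminescence. Substrate levels (D-luciferin, ATP) sit at their KM values. Each compound is tested in a concentration series.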

[6] = qHTS assay to identify small molecule agonists of the constitutive androstane receptor (CAR) signaling pathway - cell viability counter screen (AID 1224836); also: series mostly up to about 92 µM; nearly all actives have a fitted effect of over 45% in size
In short: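 23 h treatment, 37 C, 5% CO2. Cell line: HepG2 stably expressing hCAR with a CYP2B6-2.2kb construct. Co-treatment: PK11195, 0.75 uM final. Read-out: CellTiter-Fluor fluorescence intensity.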

[7] = qHTS assay to identify small molecule antagonists of the constitutive androstane receptor (CAR) signaling pathway - cell viability counter screen (AID 1224837); also: series mostly up to about 92 µM; nearly all actives have a fitted effect of over 45% in size
In short: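 Cytotoxicity counter-screen: CellTiter-Fluor fluorescence after 23 h compound exposure (15-point qHTS) in double-stable HepG2-CYP2B6-hCAR cells, with 50 nM CITCO added.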

[8] = biological target: Nuclear receptor subfamily 1 group I member 3 (Homo sapiens) (UniProt Q14994); assay: qHTS assay to identify small molecule antagonists of the constitutive androstane receptor (CAR) signaling pathway (AID 1224838);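 also: HepG2 cells stably expressing hCAR with CYP2B6 luciferase reporter stimulated by CITCO; nearly all actives have a fitted effect of over 40% in size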; also: potency is read from the fitted curve at half-maximal effect
Chain of Nuclear receptor subfamily 1 group I member 3 (Homo sapiens) (Q14994 whole entry, looked up): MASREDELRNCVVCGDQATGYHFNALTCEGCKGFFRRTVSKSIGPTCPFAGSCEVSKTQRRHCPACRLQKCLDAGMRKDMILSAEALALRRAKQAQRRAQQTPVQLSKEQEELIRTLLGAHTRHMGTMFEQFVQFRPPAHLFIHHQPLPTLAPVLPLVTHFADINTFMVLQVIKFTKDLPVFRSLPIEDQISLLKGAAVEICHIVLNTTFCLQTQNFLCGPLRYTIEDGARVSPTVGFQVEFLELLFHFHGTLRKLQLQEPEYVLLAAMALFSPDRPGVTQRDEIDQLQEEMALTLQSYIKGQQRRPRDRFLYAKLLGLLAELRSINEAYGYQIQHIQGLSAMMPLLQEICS
In short: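 Antagonism measured as luciferase signal (ONE-Glo, 30 min, room temperature) in CAR-stimulated cells: HepG2-CYP2B6-hCAR double-stable line exposed 24 hr at 37 C to compound in a 15-point series plus 50 nM CITCO.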

[9] = qHTS assay to identify small molecule antagonists of the estrogen related receptor signaling pathway with the pleiotropic PPARgamma coactivator (PGC) from Tox21 10K library - cell viability counter screen (AID 1224840; active = well fitted cell-killing curve with a large enough effect in the repeat runs, not every such curve was filed as active; also: nearly all actives have a fitted effect of over 40% in size)
In short: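 Counter-screen for cytotoxicity: after 17.5 h compound exposure at 37 C, CellTiter-Fluor reagent added to PGC/ERR cells for 30 min and fluorescence read. Cells were seeded at 2,000 per well 6 h before dosing.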

[10] = biological target: Nuclear receptor subfamily 1 group I member 3 (Homo sapiens) (UniProt Q14994); assay: qHTS assay to identify small molecule agonists of the constitutive androstane receptor (CAR) signaling pathway (AID 1224839);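 also: HepG2 cells stably carrying human CAR and a CYP2B6 luciferase reporter; series mostly up to about 92 µM; nearly all actives have a fitted effect of over 15% in size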
In short: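 Compounds tested at 15 concentrations on HepG2 cells stably harbouring hCAR and CYP2B6-2.2kb reporter constructs, co-treated with PK11195 (0.75 uM final), 24 h at 37 C; luminescent reporter signal quantified.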

SMILES	Potency [1]	Potency [2]	outcome [3]	Potency [4]	Potency [5]	outcome [6]	outcome [7]	Potency [8]	outcome [9]	Potency [10]
CC(C=O)Cc1ccc(C(C)C)cc1 (centres undefined)	inactive	inactive	inactive	inactive	inactive	inactive	inactive	inactive	inactive	–
NS(=O)(=O)c1cc(C2(O)NC(=O)c3ccccc32)ccc1Cl (centres undefined)	inactive	inactive	inactive	inactive	inactive	inactive	inactive	–	inactive	–
C=CCOc1nc(OCC=C)nc(OCC=C)n1	inactive	inactive	inactive	inactive	inactive	inactive	inactive	–	inactive	–
CC(C)CCOC(=O)CC(C)C	inactive	inactive	inactive	inactive	inactive	inactive	inactive	inactive	inactive	inactive
CCCCCCCCCCCCCCCCCC(=O)OCCCCCCCCCCCCCC(C)C	inactive	inactive	inactive	inactive	inactive	inactive	inactive	–	inactive	–
CCCc1ccccc1O	inactive	inactive	inactive	inactive	inactive	inactive	inactive	inactive	inactive	inactive
CC1=CC(C)C(C=O)C(C)C1 (centres undefined)	inactive	inactive	inactive	inactive	inactive	inactive	inactive	–	inactive	inactive
Cc1ccccc1C(=O)O	inactive	inactive	inactive	inactive	inactive	inactive	inactive	–	inactive	–
C[N+](C)(C)CC[N+]1(C)Cc2c(Cl)c(Cl)c(Cl)c(Cl)c2C1	inactive	inactive	inactive	inactive	inactive	inactive	inactive	–	inactive	–
CCN1CCN(c2cc3c(cc2F)c(=O)c(C(=O)O)cn3C2CC2)CC1	inactive	inactive	inactive	inactive	inactive	inactive	inactive	–	inactive	inactive
CC(=O)CCc1ccc(O)cc1	inactive	inactive	inactive	inactive	inactive	inactive	inactive	–	inactive	–
CC(CCO)CCCC(C)(C)O (centres undefined)	3.09 µM (active)	inactive	inactive	inactive	inactive	inactive	inactive	27.3 µM (active)	inactive	inactive
NS(=O)(=O)c1cc2c(cc1Cl)NC(CSCc1ccccc1)=NS2(=O)=O	inactive	inactive	inactive	inactive	inactive	inactive	inactive	inactive	inactive	–
CC/C=C\CCCCO	inactive	inactive	inactive	inactive	inactive	inactive	inactive	–	inactive	–
CCc1cc(S(=O)(=O)O)c2cc(C(C)C)cccc1-2	inactive	inactive	inactive	inactive	inactive	inactive	inactive	–	inactive	–
OCCN1C[C@H](O)[C@@H](O)[C@H](O)[C@H]1CO	inactive	inactive	inactive	inactive	inactive	inactive	inactive	–	inactive	–
NS(=O)(=O)c1cc2c(cc1C(F)(F)F)NC(Cc1ccccc1)NS2(=O)=O (centres undefined)	inactive	inactive	inactive	inactive	inactive	inactive	inactive	inactive	inactive	inactive
CCCCC=O	17.4 µM (active)	inactive	inactive	inactive	inactive	inactive	inactive	–	inactive	–
COCc1ccc(COC)cc1	inactive	inactive	inactive	inactive	inactive	inactive	inactive	inactive	inactive	inactive
CCCCc1ccc(N)cc1	inactive	inactive	inactive	inactive	inactive	inactive	inactive	–	inactive	inactive
C=C(C)C(=O)NCCC[N+](C)(C)C	inactive	inactive	inactive	inactive	inactive	inactive	inactive	–	inactive	inactive
Cc1nccn1CC1CCc2c(c3ccccc3n2C)C1=O (centres undefined)	inactive	inactive	inactive	inactive	inactive	inactive	inactive	–	inactive	–
CC(C)(O)C(=O)c1ccc(OCCO)cc1	inactive	inactive	inactive	inactive	inactive	inactive	inactive	–	inactive	–
N#CCN(CC#N)CCN(CC#N)CC#N	inactive	inactive	inactive	inactive	inactive	inactive	inactive	–	inactive	inactive
